The text below walks through data of PubChem BioAssay (NCATS).

Records with an inconclusive call do not appear. A structure can be active in one record and inactive in another. A number with no mark means an inactive call. Activity calls are given as the source filed them. Unless noted, calls come from the whole dose curve; as a rule, active = well fitted curve in the direction sought with a large enough effect; inconclusive = small, poorly fitted or top-dose-only effect, or another doubt; inactive = no such curve, though single readings can be large; an effect the other way counts as inactive or inconclusive.

The nature of experiment [1]: P-glycoprotein substrates identified in KB-8-5-11 adenocarcinoma cell line, qHTS therapeutic library screen (AID 1346987). Note: potency is the fitted concentration of half-maximal effect; nearly all actives have a fitted effect of over 65% in size. Summed up: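 KB-8-5-11, a colchicine-selected P-gp-overexpressing KB-3-1 subline, was grown without colchicine for the assay. Cells were seeded at 500 cells/well, dosed in concentration-response and incubated 72 h at 37 degree C, 5% CO2. Viability was read by CellTiter-Glo luminescence.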

Experiment [2] can be described thus: Primary qHTS for inhibitors of nuclear receptor binding SET domain protein 2 (NSD2) in an isogenic RCH-ACV NSD2 p.E1099K mutant (9B) (AID 1645876). Note: potency is the fitted concentration of half-maximal effect; nearly all actives have a fitted effect of over 70% in size.
Experiment [3] in a line: Primary qHTS for inhibitors of nuclear receptor binding SET domain protein 2 (NSD2) in an RCH-ACV wild type WT cells (2C) (AID 1645877). Note: potency is the fitted concentration of half-maximal effect; nearly all actives have a fitted effect of over 70% in size.
Experiment [4] has as its target Glutathione peroxidase 1 (Homo sapiens) (UniProt P07203). Kind of experiment: Primary qHTS Assay for Inhibitors of Recombinant Selenoprotein Glutathione Peroxidase 1 (GPX1) (AID 1845191). Note: % is set by controls: 0 for no effect and ±100 for the full control effect; nearly all actives have a fitted effect of over 65% in size. The gist of the method: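 10 nM GPX1 + cpd, 30 min RT; start w/ 1 mM GSH, 0.5 mM cumene hydroperoxide, 0.5 mM NADPH, 100 nM GR, 0.01% BSA; buffer 50 mM Tris-HCl pH 7.5, 2 mM EDTA, 150 mM NaCl; Fl 340/450, 0 & 15 min.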

The subject of experiment [5] is Zika virus NS2B-NS3 protease. The experiment is described as follows: Primary screen GU AMC qHTS for Zika virus inhibitors (AID 1347154).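 Note: 0% = no-inhibitor control and -100% = no-enzyme control; nearly all actives have a fitted effect of over 70% in size.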 Summed up: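 Fluorogenic AMC-substrate cleavage by noncovalent NS2B-NS3 protease complex (25 nM, pH 8.0 Tris buffer with Tween 20) followed for 15 minutes at room temperature (~20% conversion). Percent inhibition from ex340/em450 signal change, fitted by 4-parameter Hill equation.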

Experiment [6] can be described thus: qHTS for Inhibitors of Plasmodium falciparum (DD2) proliferation (AID 504314).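 For activity, negative = inhibition: parasite DNA measured by SYBR Green fluorescence after red cell lysis; plate controls were DMSO vehicle for no effect and artemisinin wells for full effect.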 Note: potency is the fitted concentration of half-maximal effect. The gist of the method: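 Erythrocytes infected with P. falciparum (0.3% parasitemia, 2.5% hematocrit final) were incubated with compounds for 72 h at 37C, 5% CO2. Parasite DNA was detected by SYBR Green I fluorescence after saponin/Triton lysis, normalized to artemisinin (0.29 uM) and DMSO controls.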

Experiment [7] can be described thus: qHTS for Inhibitors of Plasmodium falciparum (GB4) proliferation (AID 504315).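 For activity change, negative = inhibition: 0% = DMSO vehicle and -100% = 0.29 µM artemisinin control.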 Note: nearly all actives have a fitted effect of over 50% in size. Note: potency is the fitted concentration of half-maximal effect. The gist of the method: (§1)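 Erythrocytes infected with P. falciparum line (0.3% parasitemia, 2.5% hematocrit final) incubated with compounds 72 h at 37 °C, 5% CO2; SYBR Green lysis buffer added, fluorescence read next day. Normalized to 0.29 uM artemisinin and DMSO.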
Experiment [8] can be described thus: qHTS for Inhibitors of Plasmodium falciparum (7G8) proliferation (AID 504316).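 For activity change, negative = inhibition: series mostly up to about 6.7 µM; 0% = DMSO vehicle and -100% = 0.29 µM artemisinin full kill.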 Note: nearly all actives have a fitted effect of over 65% in size. Note: potency is the fitted concentration of half-maximal effect. The gist of the method: as §1
Experiment [9] has as its target Atrial natriuretic peptide receptor 1 (Homo sapiens) (UniProt P16066). Kind of experiment: Natriuretic polypeptide receptor (hNpr1) antagonism - Pilot CMLD screen (AID 1347052; calls by dose curve;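 note: HEK293 cells with hNpr1 stimulated by hNppA peptide at 0.1 nM; cGMP level read as GloSensor luciferase luminescence after agonist stimulation; series mostly up to about 9.2 µM; % is set by controls: 0 for no effect and ±100 for the full control effect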).
A short description of experiment [10]: qHTS for Inhibitors of Plasmodium falciparum (HB3) proliferation (AID 504318).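 For activity change, negative = inhibition: 0% = DMSO vehicle and -100% = artemisinin control.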 Note: nearly all actives have a fitted effect of over 60% in size. Note: potency is the fitted concentration of half-maximal effect. The gist of the method: as §1
Experiment [11] can be described thus: qHTS for Inhibitors of Plasmodium falciparum (CP250) proliferation (AID 504320).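 Note: plate controls were DMSO vehicle for no effect and 0.29 µM artemisinin control for full effect.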 Summed up:
as §1

Experiment [12] addresses Rap guanine nucleotide exchange factor 3 (Homo sapiens) (UniProt O95398). Kind of experiment: Confirmatory qHTS for agonist of cAMP-regulated guanine nucleotide exchange factor 3 (EPAC1) (AID 1645881).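 Note: EPAC1 catalysed release of BODIPY-GDP from Rap1B seen as fluorescence loss; 100% = effect of cAMP agonist control; nearly all actives have a fitted effect of over 75% in size.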
Experiment [13] has as its target Rap guanine nucleotide exchange factor 4 (Homo sapiens) (UniProt Q8WZA2). Kind of experiment: Confirmatory qHTS for agonist of cAMP-regulated guanine nucleotide exchange factor 4 (EPAC2) (AID 1645884).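 Note: nucleotide exchange releases bodipy-GDP from Rap1 and this lowers its fluorescence; % is set by controls: 0 for no effect and ±100 for the full control effect; nearly all actives have a fitted effect of over 65% in size.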
The target is the same in experiment [14]. Kind of experiment: Confirmatory qHTS for antagonist of cAMP-regulated guanine nucleotide exchange factor 4 (EPAC2) (AID 1645885). Note: % is set by controls: 0 for no effect and ±100 for the full control effect; nearly all actives have a fitted effect of over 25% in size.
For experiment [15], the target named is Rap guanine nucleotide exchange factor 3 (Homo sapiens) (UniProt O95398). Kind of experiment: Counterscreen qHTS for antagonist of cAMP-regulated guanine nucleotide exchange factor 3 (EPAC1) (AID 1645888).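 Note: fluorescence loss as bound BODIPY-GDP is released from Rap1B; % of control where 0% means no effect.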 Summed up:
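Rap1B-BODIPY-GDP 250 nM + GDP 50 uM; cpds 7-pt, final 9.74 nM–152 uM (activator mode) or from 7.32 nM upwards (inhibitor mode); RT; FI 480/540 nm at 5 and 30 min, then ± cAMP, reread.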

Chain of Atrial natriuretic peptide receptor 1 (Homo sapiens) (P16066 whole entry, looked up): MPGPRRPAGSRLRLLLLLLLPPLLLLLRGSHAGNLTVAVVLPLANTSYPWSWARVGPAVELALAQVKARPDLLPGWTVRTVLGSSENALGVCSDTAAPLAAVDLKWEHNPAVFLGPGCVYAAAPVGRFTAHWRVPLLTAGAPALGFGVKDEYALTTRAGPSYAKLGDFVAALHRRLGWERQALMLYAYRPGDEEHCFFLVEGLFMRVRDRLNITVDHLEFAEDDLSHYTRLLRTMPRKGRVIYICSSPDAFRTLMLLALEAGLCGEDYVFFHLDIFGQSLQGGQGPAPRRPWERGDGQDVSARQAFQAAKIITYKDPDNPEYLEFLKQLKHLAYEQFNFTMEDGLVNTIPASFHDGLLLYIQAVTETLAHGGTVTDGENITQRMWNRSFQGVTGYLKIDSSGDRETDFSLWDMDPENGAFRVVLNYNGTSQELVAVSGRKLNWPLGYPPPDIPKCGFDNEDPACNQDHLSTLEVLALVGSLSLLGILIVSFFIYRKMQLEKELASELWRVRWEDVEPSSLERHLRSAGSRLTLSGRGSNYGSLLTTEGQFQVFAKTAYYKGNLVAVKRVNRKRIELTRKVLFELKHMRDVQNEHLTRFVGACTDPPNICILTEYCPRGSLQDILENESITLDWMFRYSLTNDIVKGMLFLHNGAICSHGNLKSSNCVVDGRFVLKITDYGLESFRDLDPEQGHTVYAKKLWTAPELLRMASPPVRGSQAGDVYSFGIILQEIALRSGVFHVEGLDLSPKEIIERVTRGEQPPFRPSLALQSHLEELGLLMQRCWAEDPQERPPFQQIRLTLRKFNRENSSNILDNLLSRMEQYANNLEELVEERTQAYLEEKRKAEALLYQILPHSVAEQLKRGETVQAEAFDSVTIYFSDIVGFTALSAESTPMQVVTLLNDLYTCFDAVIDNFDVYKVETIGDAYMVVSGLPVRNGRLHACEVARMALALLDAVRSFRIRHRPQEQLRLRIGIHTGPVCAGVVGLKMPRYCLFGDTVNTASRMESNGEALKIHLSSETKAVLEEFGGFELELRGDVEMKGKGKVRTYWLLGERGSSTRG
Chain of Glutathione peroxidase 1 (Homo sapiens) (P07203 whole entry, looked up): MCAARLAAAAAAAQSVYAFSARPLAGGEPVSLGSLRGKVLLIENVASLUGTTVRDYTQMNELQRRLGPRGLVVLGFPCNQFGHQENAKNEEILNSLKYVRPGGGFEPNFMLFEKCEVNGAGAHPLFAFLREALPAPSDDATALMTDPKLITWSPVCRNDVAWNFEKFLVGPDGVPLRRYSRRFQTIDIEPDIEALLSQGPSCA
Chain of Rap guanine nucleotide exchange factor 3 (Homo sapiens) (O95398 whole entry, looked up): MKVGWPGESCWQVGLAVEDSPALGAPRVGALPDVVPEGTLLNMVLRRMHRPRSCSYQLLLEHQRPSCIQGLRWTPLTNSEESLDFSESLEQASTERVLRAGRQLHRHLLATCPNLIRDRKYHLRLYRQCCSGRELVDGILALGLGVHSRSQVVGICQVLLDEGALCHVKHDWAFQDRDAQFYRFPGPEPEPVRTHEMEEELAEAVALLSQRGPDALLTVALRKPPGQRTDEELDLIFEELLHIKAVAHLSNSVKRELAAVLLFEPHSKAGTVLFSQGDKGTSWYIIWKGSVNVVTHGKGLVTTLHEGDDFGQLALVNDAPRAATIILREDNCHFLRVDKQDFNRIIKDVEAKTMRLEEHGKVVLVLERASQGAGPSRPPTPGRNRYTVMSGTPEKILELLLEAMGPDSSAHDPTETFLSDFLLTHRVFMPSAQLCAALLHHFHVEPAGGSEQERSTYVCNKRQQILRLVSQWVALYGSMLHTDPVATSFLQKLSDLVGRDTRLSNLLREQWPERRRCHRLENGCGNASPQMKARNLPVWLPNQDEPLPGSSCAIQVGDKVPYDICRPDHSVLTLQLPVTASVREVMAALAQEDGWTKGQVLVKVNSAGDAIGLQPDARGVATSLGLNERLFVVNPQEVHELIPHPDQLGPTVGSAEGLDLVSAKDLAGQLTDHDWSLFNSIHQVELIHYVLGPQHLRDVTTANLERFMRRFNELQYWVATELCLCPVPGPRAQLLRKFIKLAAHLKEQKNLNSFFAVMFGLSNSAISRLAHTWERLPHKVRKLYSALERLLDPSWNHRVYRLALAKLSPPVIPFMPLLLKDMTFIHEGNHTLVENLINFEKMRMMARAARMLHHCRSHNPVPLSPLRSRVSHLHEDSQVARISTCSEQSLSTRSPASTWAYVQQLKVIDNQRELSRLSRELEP
Chain of Rap guanine nucleotide exchange factor 4 (Homo sapiens) (Q8WZA2 whole entry, looked up): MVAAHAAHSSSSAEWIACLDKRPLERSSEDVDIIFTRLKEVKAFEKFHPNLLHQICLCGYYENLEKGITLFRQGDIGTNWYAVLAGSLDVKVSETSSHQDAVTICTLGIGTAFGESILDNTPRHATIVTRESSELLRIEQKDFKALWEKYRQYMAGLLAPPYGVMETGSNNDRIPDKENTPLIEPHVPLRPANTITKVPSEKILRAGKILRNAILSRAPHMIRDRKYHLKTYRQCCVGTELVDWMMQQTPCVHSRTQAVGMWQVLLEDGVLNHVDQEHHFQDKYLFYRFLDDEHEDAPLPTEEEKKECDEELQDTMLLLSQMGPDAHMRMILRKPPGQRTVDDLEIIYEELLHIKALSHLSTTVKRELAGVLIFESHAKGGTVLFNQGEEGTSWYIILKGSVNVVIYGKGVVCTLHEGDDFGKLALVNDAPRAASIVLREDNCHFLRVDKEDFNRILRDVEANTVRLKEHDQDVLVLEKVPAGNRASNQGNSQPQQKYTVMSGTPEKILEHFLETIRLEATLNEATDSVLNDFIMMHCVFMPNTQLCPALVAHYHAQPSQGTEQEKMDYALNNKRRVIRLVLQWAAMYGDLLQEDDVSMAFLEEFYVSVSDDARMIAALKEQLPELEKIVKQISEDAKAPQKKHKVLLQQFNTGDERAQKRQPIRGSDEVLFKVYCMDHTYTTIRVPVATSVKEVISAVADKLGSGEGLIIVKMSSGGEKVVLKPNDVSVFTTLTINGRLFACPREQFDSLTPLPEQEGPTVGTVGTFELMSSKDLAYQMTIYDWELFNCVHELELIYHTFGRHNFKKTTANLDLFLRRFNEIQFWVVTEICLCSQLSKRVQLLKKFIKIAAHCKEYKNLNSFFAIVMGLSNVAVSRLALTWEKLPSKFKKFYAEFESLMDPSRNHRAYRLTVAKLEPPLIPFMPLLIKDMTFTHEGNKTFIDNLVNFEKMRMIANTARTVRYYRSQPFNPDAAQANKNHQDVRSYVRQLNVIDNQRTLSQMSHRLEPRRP

Consider `CC/C(=C(/CC)c1ccc(O)c(CN(CC)CC)c1)c1ccc(O)c(CN(CC)CC)c1`, for which the Potency is 14600 nM (active) in [1], 9200 nM (active) in [2] and 16400 nM (active) in experiment [3]. Further, in [4], the Potency entry was “inactive”.

In the case of `O=C1NC(=O)c2cc(Nc3ccc(F)cc3)c(Nc3ccc(F)cc3)cc21`, the Potency in [1] was 14600 nM (active). Besides, the Potency result in [5] and in experiment [4] was “inactive” each time.

As for `COC1=CC2C(=O)C(C1=O)[C@H](c1ccccc1)[C@H]2C` (stereo partly specified), the Potency result in [6], in [7], in experiment [8] and in [9] was “inactive” in each case.

On to `C=CCC12C=C(OC)C(=O)C(C1=O)C(c1ccc(OC)cc1)C2C` (stereo unspecified), for which, in experiment [9], the Potency entry was “inactive”.

With `Cc1ccc(C(=O)OC[C@H]2O[C@H](Cl)C[C@H]2OC(=O)c2ccc(C)cc2)cc1`, the Potency in [6] is 1690 nM (active). In addition, in [9], the Potency result was “inactive”.

Turning to `CC(C)(C)c1ccc(O[C@@H]2[C@H](O)CO[C@@H]2C=CC#Cc2ccccc2)cc1`, the Potency result in experiment [9] is “inactive”.

In the case of `FC(F)(F)c1cc(NC(=S)Nc2ccc3cc4ccccc4cc3c2)cc(C(F)(F)F)c1`, the Potency result in [9] is “inactive”.

As for `CCCCC1=CC2=CC(=O)C(C)(OC(=O)CCc3ccccc3)C(=O)C2=CO1` (stereo unspecified), the Potency entry in [6], in experiment [8], in [10], in [11] and in experiment [9] was “inactive” each time. Further, the compound was classed as inactive in experiment [12]. Further, the activation in experiment [13] was 0% [at 17.1 µM]. Moreover, the values for the activity change, negative = inhibition in [14] and in experiment [15] were 20.8% [at 12.7 µM] and 1.91% [at 30.8 µM], respectively.

With `CC(CCN1CCCc2nc(C)c(C)cc21)=NOC[C@@H](C)[C@H](OCc1ccccc1)C(C)C`, the Potency result in [6], in experiment [7] and in experiment [9] was “inactive” each time.

For the compound `CCCCc1cc2c(cn1)=C(OC(=O)c1cccs1)C(C)(OC(=O)CC)C(=O)C=2` (stereo unspecified), the Potency in experiment [6] is 1890 nM (active); in [7], 1690 nM (active); in experiment [8], 1690 nM (active); in experiment [10], 1900 nM (active). For the same compound, the activity, negative = inhibition in experiment [6] is 1.64% [at 1.12 µM]. For the same compound, the Potency entry in experiment [11] and in [9] was “inactive” each time.

On to `CCCCCCCC1=Cc2ccc(F)cc2C(C(C(=O)OC)C(=O)OC)N1C(=O)OC` (stereo unspecified), for which the activity, negative = inhibition in [6] was -0.0199% [at 1.12 µM]. Besides, in [9], the Potency result was “inactive”.

In the case of `COC(=O)CC1c2ccccc2C(Cc2ccc3c(c2)OCO3)=C(C)N1C(=O)OC` (stereo unspecified), the Potency entry in experiment [6], in experiment [7] and in experiment [9] was “inactive” in each case.

As for `C=CC[C@@H]1C=C[C@@H](Oc2ccc(OC)cc2)[C@H](COC(=O)c2ccc(Br)cc2)O1`, the Potency entry in experiment [6], in experiment [7], in experiment [8] and in experiment [9] was “inactive” in each case.

Turning to `COc1cc2c(c(OC)c1OC)C(c1ccccc1)(c1ccccc1)CC2NC(=O)C(F)(F)F` (stereo unspecified), in experiment [9], the Potency result is “inactive”.

For the compound `CCC(C)CN1C(=O)NC(CCc2ccccc2)C(C(C)=O)=C1C` (stereo unspecified), the Potency entry in [9] is “inactive”.

On to `COC(=O)N[C@H](CC(C)=O)c1cccs1`, for which the Potency entry in [6], in experiment [7], in experiment [8] and in experiment [9] was “inactive” in each case.

With `C[C@H]1Cc2c(COc3ccccc3)nc3c(c2CO1)CN(C(=O)c1cccnc1)CC3`, in [6], the activity, negative = inhibition was 0.654% [at 1.12 µM]. The Potency result in experiment [7] and in [9] was “inactive” throughout.

Regarding `C=CC[C@@]1(c2ccccc2)Oc2ccccc2-c2nc3ccccc3nc21`, in experiment [9], the Potency entry is “inactive”.

With `CC(=O)OC[C@H]1O[C@H](CCON=C(C)CCN2CCCc3nc(C)c(C)cc32)C=C[C@H]1OC(C)=O`, the Potency result in [6], in experiment [7] and in [9] was “inactive” throughout.

`COC(=O)C1=C(C)N(Cc2ccccc2)C(=NCc2cc(OC)c(OC)c(OC)c2)NC1c1cccc(F)c1` (stereo unspecified): the Potency in experiment [6] is 1190 nM (active). In experiment [9], the Potency entry was “inactive”.

In the case of `COc1cc2c(c(OC)c1OC)[C@@]1(c3ccccc3)CCCCC[C@H]1[C@@H]2NC(=O)C(F)(F)F`, the Potency result in experiment [9] was “inactive”.

As to `COc1ccc(-c2nc(-c3ccccc3)c(NC(C)C)o2)cc1`, the Potency in experiment [6] was 1690 nM (active); in experiment [7], 1510 nM (active); in [8] it was 1510 nM (active). In addition, the Potency entry in experiment [9] was “inactive”.

Regarding `CC(CCN1CCCCc2nc(C)c(C)cc21)=NO[C@H](C)CN1CCCc2nc(C)c(C)cc21`, the Potency result in experiment [9] was “inactive”.

Consider `C=CC1=C2C=C(C3CC3)N(CCCOC(C)C)C=C2C(=O)C(C)(OC(=O)c2ccco2)C1=O` (stereo unspecified), for which, in [6], the activity, negative = inhibition was 4.15% [at 1.12 µM]. The Potency result in experiment [7], in experiment [8] and in experiment [9] was “inactive” in each case.

Consider `COC(=O)C1=C(C(=O)OC)[C@@H]2N(C)c3ccccc3[C@@]23C[C@@H](CO)N(C(=O)NC2CCCCC2)C3=N1`, for which the Potency result in experiment [6] and in [9] was “inactive” in each case.

For `CCCC[C@@H]1CN2[C@@H](CC[C@H](C)[C@@H]2c2ccc(Br)cc2)C(=O)O1`, the Potency result in experiment [6], in experiment [7], in experiment [8], in experiment [10] and in [9] was “inactive” each time.
